Inconclusive results are not listed. Calls of active or inactive are those of the source. The calls were made as follows: active = hit-call score of the fitted dose curve at least 0.9, where 1 is the maximum; inconclusive = response in the unintended direction; inactive = score below 0.9.
Tests used:
[1] = CCTE_Mundy_HCI_iCellGluta_NOG_NeuronCount: CCTE's Neurite Outgrowth Assay in iCellGluta cells for Neuron Count, Mundy Lab (AID 2284340);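 also: cells fixed about 48 h after compound addition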
In short: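 Neuron count read by automated high-content imaging of Hoechst 33342 and betaIII-tubulin/Alexa Fluor-488 labelling in human iPSC glutamatergic neurons. Activity fitted relative to DMSO.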

[2] = CCTE_Mundy_HCI_iCellGluta_NOG_NeuriteCount: CCTE's Neurite Outgrowth Assay in iCellGluta cells for Neurite Count, Mundy Lab (AID 2284342);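 also: chemical exposure about 48 hours starting 2 hours after plating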

| Compound | outcome [1] | outcome [2] |
| --- | --- | --- |
| OCC(O)CO | inactive | inactive |
| CC(=O)CC(c1ccccc1)c1c(O)c2ccccc2oc1=O (stereo not drawn) |  | inactive |
